Compounds with a hit are over-represented: about 1.2% of the library has one in this group of screens.
NR5A2 inv ag – NR5A2 inverse agonism in reporter assay | O00482 | HEK293T StAR-luciferase reporter, LRH-1 transfected, 24 h | inhibition, % at 3.6 µM | 360,000 compounds, 0.13% hits;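 active = inhibition above the mean inhibition of all tested compounds plus 3 SD, cut at about 73% in these data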;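 note: 0% = DMSO wells and 100% = reporter-only cells lacking LRH-1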
Gli-Sufu block – Gli-Sufu pathway antagonism; Sufu-KO-LIGHT fibroblasts, Gli luciferase reporter luminescence; inhibition, % at 5 µM; 340,000 compounds, 0.74% hits;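 active = inhibition above about 55%, limit read from the data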;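 note: 0% = DMSO-treated cells and 100% = wells with medium but no cells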
SRC1 inh – inhibitors of human steroid receptor coactivator 1 (SRC1) | inhibition, % at 3.6 µM | AID 588354 | Q15788 | HEK293 GAL4-SRC1 luciferase reporter, luminescence | 360,000 compounds, 0.12% hits;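 active = inhibition above the campaign mean plus 3 SD, with each screening campaign given its own cutoff, cut at about 60% in these data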;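 note: 0% = DMSO treated cells and 100% = gossypol at 36 µM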
SRC2 inh – human SRC2 (NCOA2) inhibition; HEK293 GAL4-SRC2 luciferase reporter, luminescence; inhibition, % at 9 µM; 370,000 compounds, 0.17% hits; AID 651957;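 active = inhibition above the mean inhibition of all tested compounds plus 3 SD, set per campaign, cut at about 52% in these data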;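 note: 0% = DMSO treated cells and 100% = cells given Gossypol at 36 µM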
NCOA3 inh – inhibitors of human steroid receptor coactivator 3 (SRC3); Q9Y6Q9; HEK293 GAL4-SRC3 luciferase reporter, luminescence; inhibition, % at 3.6 µM; 360,000 compounds, 0.17% hits; AID 588352;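 active = inhibition above a per-campaign cutoff, the mean of all compounds plus 3 SD, cut at about 60% in these data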;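 note: 0% = DMSO-treated cells and 100% = gossypol-treated cells at 36 µM; higher means less SRC3-driven luciferase light from the GAL4 reporter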
COUP-TFII inh – blocks human COUP-TFII nuclear receptor | AID 686940 | 370,000 compounds, 0.7% hits | HEK293T NGFI-A luciferase reporter, luminescence | P24468 | inhibition, % at 8.6 µM;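 active = inhibition above a per-plate cutoff, mean inhibition of test wells between control levels plus 3 SD, cut at about 38% in these data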;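 note: cells cotransfected with COUP-TFII expression vector driving the NGFI-A reporter; 0% = median of COUP-TF2 test wells and 100% = reporter-only cells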
Target sequence (P24468 whole entry, looked up): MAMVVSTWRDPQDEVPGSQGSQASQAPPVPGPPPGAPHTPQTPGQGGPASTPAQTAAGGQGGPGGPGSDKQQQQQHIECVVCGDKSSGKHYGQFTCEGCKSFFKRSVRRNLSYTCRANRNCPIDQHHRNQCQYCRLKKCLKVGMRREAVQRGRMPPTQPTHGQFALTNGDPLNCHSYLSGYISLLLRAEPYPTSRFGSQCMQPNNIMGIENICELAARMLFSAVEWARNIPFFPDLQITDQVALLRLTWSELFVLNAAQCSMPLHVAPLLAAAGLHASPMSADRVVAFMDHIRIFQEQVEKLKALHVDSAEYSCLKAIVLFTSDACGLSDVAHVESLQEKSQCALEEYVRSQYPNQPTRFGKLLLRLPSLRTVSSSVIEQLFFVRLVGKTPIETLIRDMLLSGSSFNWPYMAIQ
Gli antag conf – confirmation of Gli-SUFU pathway antagonists. shares compounds with Gli-Sufu block. Sufu-KO-LIGHT cells, Gli luciferase reporter, luminescence. inhibition, % at 5 µM. 2,500 compounds, 40% hits;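 active = mean inhibition at 5 µM reaching about 45%, limit read from the data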;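 note: plate controls were DMSO-treated cells for no effect and wells lacking cells for full effect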
SufuKO cytotox – cytotoxicity counter-screen for Gli-SUFU antagonists. shares compounds with Gli-Sufu block. Sufu-KO-LIGHT cells cytotoxicity, ATP luminescence. cytotoxicity, % at 5 µM. 2,500 compounds, 32% hits;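 active = mean cytotoxicity at 5 µM above about 25%, limit read from the data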;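 note: cells exposed to compound overnight for roughly 16 to 18 hours; plate controls were DMSO wells with cells for no effect and medium without cells for full effect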
Wnt3a cs – counter-screen for Gli-SUFU antagonists: Wnt3a reporter inhibition; shares compounds with Gli-Sufu block; Wnt-LIGHT cells, Wnt3a-driven luciferase reporter, luminescence; inhibition, % at 6.25 µM; 2,500 compounds, 20% hits; AID 651995;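 active = mean inhibition above about 25%, limit read from the data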
Numbers without * were called inactive; . = not tested or not shown.

SMILES	NR5A2 inv ag	Gli-Sufu block	SRC1 inh	SRC2 inh	NCOA3 inh	COUP-TFII inh	Gli antag conf	SufuKO cytotox	Wnt3a cs
Cc1cccc(CSC(=N)N)c1	10	6	-12	8	9	10	.	.	.
COc1ccc(C(=O)N2CCC[C@@H]2C(=O)N2CCC[C@@H]2C(=O)NCc2ccccc2)cc1F	.	.	.	-17	.	1	.	.	.
COc1ccccc1/C=N/NC(=O)C(=O)Nc1ccccc1OC(F)(F)C(F)F	12	16	1	16	19	11	.	.	.
O=c1[nH]c(=O)n(Cc2ccco2)c2c1C(C(F)(F)F)(C(F)(F)F)N=C(c1ccc(F)cc1)N2	-10	51	0	-22	0	-9	65*	16	62*
O=S(=O)(NCc1ccccc1)c1ccc(-c2cnc(C3CC3)o2)cc1	3	8	16	-8	11	20	.	.	.
Cc1nc2ccccc2c2oc(C(=O)N3CCN(c4ccc([N+](=O)[O-])cc4)CC3)cc12	1	59*	18	0	-15	1	29	28*	-84
OCCC1CN(Cc2ccccc2O)CCN1CCCc1ccccc1 (stereo not drawn)	8	54	4	-3	-6	2	30	-1	-43
CC(NC(=O)CCNC(=O)c1ccccc1Cl)C1CC2CCC1C2 (stereo not drawn)	19	55	21	-6	14	-9	18	18	-34
C/C(CC(=O)NCc1ccccc1)=N\NC(=O)c1cnccn1	-58	50	-35	-60	-20	-23	19	2	10
COC(=O)[C@]12C[C@H](CC(=O)NCC34CC5CC(CC(C5)C3)C4)C(=O)N(Cc3ccc(Cl)cc3Cl)C1=C[C@H](C1CCCC1)O[C@@H]2C	.	.	.	-4	.	9	.	.	.
Cn1cc([N+](=O)[O-])c(C(=O)Nc2cc(Oc3ccccc3)cc([N+](=O)[O-])c2)n1	-23	10	-25	9	11	1	.	.	.
O=C(NCCN1CCC(n2c(=O)[nH]c3ccccc32)CC1)c1ccc(F)c(C(F)(F)F)c1	-20	.	.	-7	.	-4	.	.	.
CC(C)C[C@@H](CCCc1ccccc1)CCC(=O)N(c1ccccc1)c1ccccc1	.	.	.	17	.	1	.	.	.
CN(C)S(=O)(=O)NCCNc1ccc(C(F)(F)F)cc1[N+](=O)[O-]	-4	98*	1	-55	6	1	3	22	-86
CN(C)c1cc(O)c(C(=S)Nc2ccccc2)c(N(C)C)c1	-6	-9	-14	-6	-24	-7	.	.	.
Cn1c(=O)c2c(nc(NCc3ccc4c(c3)OCO4)n2Cc2ccc(F)cc2)n(C)c1=O	29	54	10	-15	-1	7	44	27*	7
O=C(O)c1ccc(O)c(O)c1	-21	3	-4	14	19	-8	.	.	.
CCOc1ccc(N(CC(=O)Nc2ccccc2OCC)S(=O)(=O)c2c(C)noc2C)cc1	21	53	-14	1	-3	-26	63*	52*	47*
COC(=O)C[C@@H]1CC[C@H]2[C@@H](COc3ccc(NC(=O)Nc4ccc(C)cc4)cc3C(=O)N2C)O1	.	.	.	-42	.	-12	.	.	.
O=S(=O)(N[C@@H]1CCCC[C@@H]1N1CCOCC1)c1ccc(Cl)cc1	.	.	.	.	.	-4	.	.	.
O=[N+]([O-])c1nn(-c2ccc3c(c2)OCCO3)n(O)c1=Nc1ccc(Cl)cc1	20	57*	37	52	48	31	60*	17	44*
C[C@H](O)[C@@H]1CN2CCc3ccc(-c4ccc5c(c4)OCO5)cc3[C@@H]2C[C@@H]1N(C)C(=O)c1ccco1	.	.	.	-2	.	22	.	.	.
CCCCCCCOc1ccc(OC(=O)c2ccncc2)cc1	-4	74*	-15	-34	0	1	63*	20	10
COC(=O)[C@]12C[C@H](CC(=O)NCC3CCCCC3)C(=O)N(Cc3ccc(Cl)cc3Cl)C1=C[C@H](COCc1ccccc1)O[C@@H]2C	.	.	.	15	.	27	.	.	.
O=C(Nc1cc(S(=O)(=O)Nc2ccc(Cl)cc2)ccc1O)c1ccc(S(=O)(=O)N2CCCCCC2)cc1	-13	3	-1	-12	18	-3	.	.	.
SMILES	NR5A2 inv ag	Gli-Sufu block	SRC1 inh	SRC2 inh	NCOA3 inh	COUP-TFII inh	Gli antag conf	SufuKO cytotox	Wnt3a cs
O=C(O)c1cccc(N/N=C/c2sc(N3CCOCC3)nc2-c2ccccc2)c1	-89	-85	-121	-64	-75	-10	.	.	.
Cc1cc(-n2c(SCc3ccccc3F)nc3n[nH]c(C)c3c2=N)ccc1Cl	-15	53	-2	-20	-1	7	25	5	-38
CCOC(=O)[C@]12CCCC3=C1N(CCC3)C(=O)[C@@H](CC(=O)NCc1ccc(C)o1)C2	.	.	.	-5	.	-19	.	.	.
CCOc1cc(CNCCSc2nnnn2C)cc(Br)c1OCc1ccccc1F	-9	11	0	-8	2	15	.	.	.
O=C(CCc1nc2sc3c(c2c(=O)[nH]1)CCCC3)Nc1cccc(Cl)c1	-4	70*	-6	-15	-10	-7	27	6	-11
COc1ccc(CNC(=O)c2sc(=O)n(Cc3ccc(C)cc3)c2C)cc1	4	.	-11	-16	15	-14	.	.	.
CN1CCN(Cc2cccc(Oc3ccccc3)c2)CC1	-10	6	5	10	17	8	.	.	.
Cc1cc(C)c[n+](C(C)C(=O)c2ccc(-c3ccccc3)cc2)c1 (stereo not drawn)	49	80*	17	-5	40	35	79*	24	0
Cc1cccc(-c2cccc3c4c([nH]c23)[C@@H]2C[C@H](N(C)C(=O)Nc3ccccc3C)[C@H]([C@H](C)O)CN2CC4)c1	.	.	.	-5	.	-5	.	.	.
CCOC(=O)[C@]12CCCC3=C1N(CCC3)C(=O)[C@@H](CC(=O)N1CCOCC1)C2	.	.	.	-15	.	-3	.	.	.
CCCC(=O)Nc1cc(C)c(NC(=O)c2ccccn2)cn1	-20	59*	-12	-20	-38	-1	6	5	-51
Cc1ccc(-n2c(-c3ccc(Cl)cc3)c[n+]3c2CCC3)cc1	26	76*	11	35	38	34	77*	37*	7
Cc1ccc(CNC(=O)c2ccc3c(=O)c(O)c(-c4ccc(C)cc4)[nH]c3c2)cc1	1	66*	-15	-2	51	5	63*	12	70*
COc1cccc(CN2CC(C(=O)NCCOc3ccccc3F)CCC2=O)c1 (stereo not drawn)	-11	59*	5	0	-2	18	36	15	-39
Cc1cc(CNC(=O)Cc2ccccc2)c2ccccc2n1	-38	0	-1	-30	10	-24	.	.	.
CCN1CCN(C(=O)CCNC(=O)Cn2ccc3ccccc3c2=O)CC1	8	6	6	5	15	-6	.	.	.
COC(=O)c1cc2c(c3c4ccccc4n(S(=O)(=O)c4ccc(OC)cc4)c13)C(=O)N(Cc1ccc(C(F)(F)F)cc1)C2	.	.	.	-2	.	17	.	.	.

High-throughput results deposited in PubChem by several laboratories.
